Test [1] in a line: AP1 Signaling Pathway (AID 357).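 Note: ME-180 reporter cells stimulated with EGF at its EC50 level; % is set by controls: 0 for no effect and ±100 for the full control effect.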 To be noted: ME-180 AP-1-bla reporter, EGF-induced, beta-lactamase ratio, 5 h; at 7.69 µM (top of the series) unless noted. Summed up:
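Modulation of EGF-driven AP-1 transcription was assessed with a beta-lactamase reporter in ME-180 cells. Compound and EC50 EGF were co-incubated 5 hours at 37 °C before 2.5-hour CCF4 loading at room temperature and dual-emission reading.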

Test [2] can be described thus: Stat Signaling Pathway (AID 446).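 Note: ME-180 cervical cancer cells given 40 pM IL-6 alongside compound; SIE-controlled beta-lactamase reporter measured as 460/530 nm FRET emission ratio; % is set by controls: 0 for no effect and ±100 for the full control effect.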 The conditions noted are these: ME-180 (cervical carcinoma) SIE beta-lactamase reporter, IL-6 stimulated, 5 h; at 7.69 µM (top of the series) unless noted. Summed up:
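ME-180 SIE-bla cells; overnight plating; cpd + IL-6 40 pM, 5 h, 37 C; LiveBLAzer 2.5 h RT; 460/530 nm emission ratio. Normalized to 300 pM IL-6 and 125 nM JAK inhibitor controls.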

Test [3] deals with Glucocorticoid receptor (Homo sapiens) (UniProt P04150). Nature of the test: GR-GFP Redistribution (AID 450;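 active = compounds whose dose series gives a full or clear partial fitted curve of increased nuclear translocation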; note: potency is the fitted concentration of half-maximal effect). To be noted: U2OS GR-GFP nuclear translocation, laser cytometry, 2 h.
Sequence of Glucocorticoid receptor (Homo sapiens) (P04150 whole entry, looked up): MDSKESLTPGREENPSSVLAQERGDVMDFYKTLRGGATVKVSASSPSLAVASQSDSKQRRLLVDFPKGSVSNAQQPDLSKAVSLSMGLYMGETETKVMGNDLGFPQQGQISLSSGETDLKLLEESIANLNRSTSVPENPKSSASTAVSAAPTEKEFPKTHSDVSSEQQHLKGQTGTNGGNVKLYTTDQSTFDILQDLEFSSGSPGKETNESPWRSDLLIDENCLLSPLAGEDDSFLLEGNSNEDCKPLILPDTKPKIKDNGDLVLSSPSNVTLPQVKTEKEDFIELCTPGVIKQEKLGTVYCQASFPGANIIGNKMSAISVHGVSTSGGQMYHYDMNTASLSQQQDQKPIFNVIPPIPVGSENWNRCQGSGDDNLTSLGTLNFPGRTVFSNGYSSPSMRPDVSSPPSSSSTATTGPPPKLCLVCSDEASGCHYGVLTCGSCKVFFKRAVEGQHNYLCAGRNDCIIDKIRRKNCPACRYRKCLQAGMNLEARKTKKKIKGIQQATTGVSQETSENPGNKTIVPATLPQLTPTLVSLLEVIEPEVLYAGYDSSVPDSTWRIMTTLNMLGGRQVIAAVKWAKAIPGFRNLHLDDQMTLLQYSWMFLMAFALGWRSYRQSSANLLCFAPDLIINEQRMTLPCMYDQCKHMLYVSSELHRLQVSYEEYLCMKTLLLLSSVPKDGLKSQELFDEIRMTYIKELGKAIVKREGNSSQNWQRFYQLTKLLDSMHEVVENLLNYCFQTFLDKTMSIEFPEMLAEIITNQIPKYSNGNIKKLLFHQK
For test [4] the target is unchanged. The experiment in a line: GR-EFC Redistribution (AID 451; calls by dose curve; note: potency is the fitted concentration of half-maximal effect). The conditions noted are these: CHO-K1 GR-EFC translocation, beta-gal luminescence, 2 h. Summed up:
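Translocation of GR-ED fusion to nuclear EA restores b-gal, read by luminescence after 1 h room-temperature detection. Engineered CHO-K1 biosensor cells, 1,000/well, exposed 2 h at 37 C to titrations up to 46 uM final.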

For test [5], the target named is Mitogen-activated protein kinase 10 (Mus musculus) (UniProt Q61831). Nature of the test: JNK3 AlphaScreen Assay (AID 530).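 Note: kinase came from lysate of stimulated human HepG2 cells; signal reports phosphorylation of biotinylated GST-cJun 1-79 at Ser73 with 10 µM ATP; % is set by controls: 0 for no effect and ±100 for the full control effect.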 Summed up: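 Compound titrations were preincubated 15 minutes at room temperature with substrate, antibody and pre-activated JNK3-containing HepG2 lysate. Reactions were started with 10 uM ATP and stopped with EDTA-containing bead buffer for AlphaScreen detection.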
On the technique in general: Bead proximity is the source of the signal in Alpha formats.

The target of test [6] is 3',5'-cyclic-AMP phosphodiesterase 4B (Homo sapiens) (UniProt Q07343). The experiment in a line: qHTS Assay for Inhibitors of PDE-IV (AID 607; active = well fitted activation curve with a large enough effect in the main read-out, with a control signal flat, not every such curve was filed as active; note: % of control where 0% means no effect). The essentials: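 ACTOne HEK293 cells carry a modified cAMP-gated CNG channel and express endogenous PDE4; plated 1000 cells/well, compounds up to 22.9 uM final. Membrane-potential dye fluorescence (ex 535/em 590) was read; parental cells received 10 uM forskolin + 100 uM RO 20-1724.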
Sequence of 3',5'-cyclic-AMP phosphodiesterase 4B (Homo sapiens) (Q07343 whole entry, looked up): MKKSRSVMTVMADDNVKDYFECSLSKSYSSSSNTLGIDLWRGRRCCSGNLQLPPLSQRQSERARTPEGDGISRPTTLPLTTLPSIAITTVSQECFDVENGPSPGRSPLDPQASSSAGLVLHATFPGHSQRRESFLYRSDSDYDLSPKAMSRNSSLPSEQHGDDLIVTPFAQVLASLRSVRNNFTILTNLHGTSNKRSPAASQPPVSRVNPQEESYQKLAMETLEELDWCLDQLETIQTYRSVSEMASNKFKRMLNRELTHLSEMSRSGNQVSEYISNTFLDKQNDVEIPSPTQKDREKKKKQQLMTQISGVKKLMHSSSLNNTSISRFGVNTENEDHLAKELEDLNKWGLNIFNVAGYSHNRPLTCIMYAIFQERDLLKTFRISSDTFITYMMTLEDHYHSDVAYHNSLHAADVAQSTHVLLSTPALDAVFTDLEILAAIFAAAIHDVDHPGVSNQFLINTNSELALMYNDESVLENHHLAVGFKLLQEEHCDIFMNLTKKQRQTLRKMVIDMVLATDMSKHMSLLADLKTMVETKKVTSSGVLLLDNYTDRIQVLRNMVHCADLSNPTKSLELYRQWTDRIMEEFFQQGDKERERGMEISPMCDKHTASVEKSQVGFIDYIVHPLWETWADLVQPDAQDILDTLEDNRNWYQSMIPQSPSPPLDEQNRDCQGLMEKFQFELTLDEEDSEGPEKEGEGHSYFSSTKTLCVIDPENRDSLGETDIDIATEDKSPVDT
For orientation: Quantitative high-throughput screening tests each substance at several concentrations.

Test [7] can be described thus: NFAT Signaling Pathway (AID 444).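 Note: carbachol stimulus at about its EC50 of 1 µM final; % is set by controls: 0 for no effect and ±100 for the full control effect.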 The conditions noted are these: Jurkat NFAT-bla M1, carbachol, beta-lactamase ratio, 5 h; at 7.69 µM (top of the series) unless noted. Summed up: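 Read-out: CCF4 FRET ratio (460 nm/530 nm) after 1 h RT dye loading, used for %activity and AC50 from titration series. Cells: Jurkat NFAT-β-lactamase/M1 line, treated with compound plus 1 uM carbachol for 5 h, 37 °C.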

The target of test [8] is Guanine nucleotide-binding protein G(i) subunit alpha-1 (Homo sapiens) (UniProt P63096). Nature of the test: qHTS Assay for Inhibitors of RGS12 GoLoco Motif Activity (Green Fluorophore) (AID 879; active = well fitted curve in the direction sought with a large enough effect; an effect the other way counts as inactive or inconclusive;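 note: 0% = labeled peptide with Gαi1 and full inhibition = labeled peptide alone without protein; negative values mean loss of peptide binding seen as reduced polarization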). The essentials: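 Fluorescence polarization assay: 50 nM Gαi1 with 10 nM FITC-labeled RGS12 GoLoco peptide in 10 mM Tris pH 7.5, 150 mM NaCl, 0.1 mM GDP, 0.05% NP40, 10 min at room temperature with compound.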
Sequence of Guanine nucleotide-binding protein G(i) subunit alpha-1 (Homo sapiens) (P63096 whole entry, looked up): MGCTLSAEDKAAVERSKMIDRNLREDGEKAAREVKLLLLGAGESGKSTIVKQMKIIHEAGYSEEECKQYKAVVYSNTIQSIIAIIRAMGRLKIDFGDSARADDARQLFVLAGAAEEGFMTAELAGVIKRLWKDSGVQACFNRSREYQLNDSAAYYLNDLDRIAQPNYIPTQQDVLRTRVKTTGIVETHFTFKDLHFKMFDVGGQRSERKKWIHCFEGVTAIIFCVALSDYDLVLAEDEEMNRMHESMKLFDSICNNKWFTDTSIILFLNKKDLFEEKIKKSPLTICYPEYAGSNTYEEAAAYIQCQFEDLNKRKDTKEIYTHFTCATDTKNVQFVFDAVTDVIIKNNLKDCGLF

Test [9] can be described thus: qHTS Assay for Identification of Small Molecule Agonists for Thrombopoietin (TPO) Signaling Pathway (AID 917; active = well fitted curve in the direction sought with a large enough effect; an effect the other way counts as inactive or inconclusive; note: % is set by controls: 0 for no effect and ±100 for the full control effect). The essentials: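 Luminescence from a Glycoprotein IIb promoter–driven luciferase reporter served as read-out in murine Ba/F3 cells carrying the human TPO receptor. Cells, deprived of IL-3 overnight, received compounds with 26 pM TPO and were incubated 24 hrs at 37 C.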

Test [10] deals with Pyruvate kinase (Leishmania mexicana) (UniProt Q27686). The experiment in a line: qHTS Validation Assay for Inhibitors of Leishmania Mexicana Pyruvate Kinase (AID 945; active = well fitted curve in the direction sought with a large enough effect; an effect the other way counts as inactive or inconclusive;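 note: 0% = DMSO only neutral control wells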). The essentials: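 The enzyme is a highly purified E451W mutant of LmPYK used at 0.2 nM. It converts 0.5 mM PEP and 0.1 mM ADP over 1 h at room temperature; product ATP is quantified by luciferase luminescence relative to DMSO controls.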
Sequence of Pyruvate kinase (Leishmania mexicana) (Q27686 2-499 E452W): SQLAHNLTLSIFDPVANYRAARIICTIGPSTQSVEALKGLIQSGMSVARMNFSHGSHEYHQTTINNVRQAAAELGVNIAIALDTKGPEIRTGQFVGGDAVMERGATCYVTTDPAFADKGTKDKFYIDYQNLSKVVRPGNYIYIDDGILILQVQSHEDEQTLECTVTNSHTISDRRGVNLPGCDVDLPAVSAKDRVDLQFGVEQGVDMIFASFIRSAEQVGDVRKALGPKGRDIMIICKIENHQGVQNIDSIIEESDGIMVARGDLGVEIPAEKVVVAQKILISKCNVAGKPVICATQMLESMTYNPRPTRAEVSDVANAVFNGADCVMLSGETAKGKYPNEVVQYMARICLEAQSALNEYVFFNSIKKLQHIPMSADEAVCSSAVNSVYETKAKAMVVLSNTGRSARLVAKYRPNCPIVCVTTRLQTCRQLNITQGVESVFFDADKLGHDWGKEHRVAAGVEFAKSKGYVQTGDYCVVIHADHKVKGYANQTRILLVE

In test [11] the target is Pyruvate kinase PKM (Homo sapiens) (UniProt P14618). Nature of the test: qHTS Assay for Activators of Human Muscle Pyruvate Kinase (AID 954; active = well fitted curve in the direction sought with a large enough effect, not every such curve was filed as active;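 note: 0% = uninhibited enzyme and -100% = no enzyme or full thiadiazolimine inhibition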). The essentials: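 Luminescence from a luciferase ATP-detection/stop reagent reported PKM2 activity. Reactions contained 0.1 nM purified human enzyme, 0.5 mM PEP, 0.1 mM ADP and 7 mM MgCl2 at pH 7.2, run 1 h at RT.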
Sequence of Pyruvate kinase PKM (Homo sapiens) (P14618 whole entry, looked up): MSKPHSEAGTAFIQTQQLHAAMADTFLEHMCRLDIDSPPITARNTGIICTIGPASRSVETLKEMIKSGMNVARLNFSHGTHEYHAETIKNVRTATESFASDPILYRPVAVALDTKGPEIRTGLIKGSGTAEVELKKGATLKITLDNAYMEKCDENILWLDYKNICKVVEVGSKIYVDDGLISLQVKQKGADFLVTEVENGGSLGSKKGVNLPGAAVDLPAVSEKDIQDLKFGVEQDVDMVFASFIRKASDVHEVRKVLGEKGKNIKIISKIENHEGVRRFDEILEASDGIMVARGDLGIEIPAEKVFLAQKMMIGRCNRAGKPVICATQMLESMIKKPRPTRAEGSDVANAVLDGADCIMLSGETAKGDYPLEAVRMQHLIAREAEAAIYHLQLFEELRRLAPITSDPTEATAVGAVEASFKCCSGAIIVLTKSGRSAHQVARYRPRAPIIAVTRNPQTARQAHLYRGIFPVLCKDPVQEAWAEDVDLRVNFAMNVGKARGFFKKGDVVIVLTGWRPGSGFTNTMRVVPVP
Test [12] deals with Alpha-galactosidase A (Homo sapiens) (UniProt P06280). Nature of the test: Counterscreen for Glucocerebrosidase Inhibitors: qHTS Assay for Human alpha-Galactosidase at pH 4.5 (AID 992; active = well fitted curve in the direction sought with a large enough effect; an effect the other way counts as inactive or inconclusive; note: 0% is about no effect). Summed up:
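Enzyme at 2 nM final was combined with compound (0.7 nM to 77 uM) and 80 uM 4-methylumbelliferyl alpha-D-galactopyranoside in 50 mM citric acid, 0.005% Tween-20, pH 4.5. After 20 min at room temperature, fluorescence was read (Ex 365/Em 440 nm); AC50 came from Hill fits.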
A general note: A counterscreen serves to expose hits that act by an unwanted route or on another target.

Test [13] addresses alpha-glucosidase (Oryza sativa, rice) (UniProt Q653V4). Nature of the test: Counterscreen for Glucocerebrosidase Inhibitors: qHTS Assay for Rice alpha-Glucosidase at pH 5.0 (AID 997; active = well fitted curve in the direction sought with a large enough effect; an effect the other way counts as inactive or inconclusive;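 note: 0% = full activity with enzyme and -100% = basal without enzyme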). The essentials: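 Rice alpha-glucosidase (4 nM final) with 400 uM 4-methylumbelliferyl-alpha-D-glucopyranoside in citrate buffer pH 5.0, 20 min at room temperature, stopped at pH 10; fluorescence 365/440 nm, compounds 0.7 nM–77 uM, AC50 from Hill fits.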

In test [14] the target is Cytochrome P450 1A2 (Homo sapiens) (UniProt P05177). The experiment in a line: p450-cyp1a2 (AID 410; calls by dose curve; note: potency is the fitted concentration of half-maximal effect). Summed up:
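Luminescent readout of luciferin formed from Luciferin-ME by human CYP1A2; data normalized against complete inhibition by 57 uM furafylline. Enzyme 20nM, substrate 100uM at Km, 100mM KPO4 buffer, 60 min reaction at room temperature.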

Test [15] deals with Cytochrome P450 2D6 (Homo sapiens) (UniProt P10635). Nature of the test: qHTS Assay for Inhibitors and Substrates of Cytochrome P450 2D6 (AID 891; active = well fitted curve in the direction sought with a large enough effect; an effect the other way counts as inactive or inconclusive; note: potency is the fitted concentration of half-maximal effect; nearly all actives have a fitted effect of over 60% in size). The essentials: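 Human CYP2D6 (5 nM) with 30 uM Luciferin-ME EGE (at Km) in 100 mM KPO4, compound preincubated 10 min, then NADPH regeneration system for 60 min at room temperature. Luciferin read by luminescence; normalized to 1.43 uM quinidine.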

The target in test [16] is Cytochrome P450 2C19 (Homo sapiens) (UniProt P33261). The experiment in a line: qHTS Assay for Inhibitors and Substrates of Cytochrome P450 2C19 (AID 899; active = well fitted curve in the direction sought with a large enough effect; an effect the other way counts as inactive or inconclusive; note: potency is the fitted concentration of half-maximal effect; nearly all actives have a fitted effect of over 60% in size). Summed up: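 5nM enzyme + 10uM Luciferin-H EGE (=KM), 50mM KPO4; cpd pin-transferred, 10 min 37C; NADPH regen, 60 min 37C; stopped w/ luciferin detection reagent, 20 min; luminescence. Normalized to 57uM ketoconazole (AC100).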
Sequence of Cytochrome P450 2C19 (Homo sapiens) (P33261 whole entry, looked up): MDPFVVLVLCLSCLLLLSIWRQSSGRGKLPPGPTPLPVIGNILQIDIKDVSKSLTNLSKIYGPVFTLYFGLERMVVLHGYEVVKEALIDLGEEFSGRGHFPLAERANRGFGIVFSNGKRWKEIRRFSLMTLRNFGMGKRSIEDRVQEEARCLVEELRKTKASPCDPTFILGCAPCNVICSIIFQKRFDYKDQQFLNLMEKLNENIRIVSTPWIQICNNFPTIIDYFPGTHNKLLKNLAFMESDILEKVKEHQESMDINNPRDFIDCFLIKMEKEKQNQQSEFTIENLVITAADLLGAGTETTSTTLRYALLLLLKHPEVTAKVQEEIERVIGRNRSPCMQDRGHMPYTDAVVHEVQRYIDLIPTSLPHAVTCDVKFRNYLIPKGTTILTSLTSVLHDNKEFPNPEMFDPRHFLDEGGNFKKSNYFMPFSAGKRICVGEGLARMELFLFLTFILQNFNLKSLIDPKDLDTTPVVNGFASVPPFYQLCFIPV

Test [17] addresses Cytochrome P450 3A4 (Homo sapiens) (UniProt P08684). The experiment in a line: qHTS Assay for Inhibitors and Substrates of Cytochrome P450 3A4 (AID 884; active = well fitted curve in the direction sought with a large enough effect; an effect the other way counts as inactive or inconclusive; note: % is set by controls: 0 for no effect and ±100 for the full control effect; nearly all actives have a fitted effect of over 50% in size). Summed up: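 20 nM human CYP3A4 with 25 uM Luciferin-PPXE (at KM) in 200 mM KPO4, preincubated 10 min with compound; NADPH regeneration started a 60 min RT reaction. Luciferin detected by luminescence, normalized to 57 uM ketoconazole as full inhibition.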

For test [18] the target is unchanged. The experiment in a line: qHTS Assay for Activators of Cytochrome P450 3A4 (AID 885; active = well fitted curve in the direction sought with a large enough effect; an effect the other way counts as inactive or inconclusive; note: potency is the fitted concentration of half-maximal effect; nearly all actives have a fitted effect of over 65% in size). Summed up:
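20nM CYP3A4 + 25uM Luciferin-PPXE (=KM), 200mM KPO4; cpd 10 min RT; NADPH regen, 60 min RT; stop w/ detection buffer, 20 min; luminescence. Normalized to 57 uM ketoconazole.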

Test [19] has as its target Muscarinic acetylcholine receptor M1 (Rattus norvegicus) (UniProt P08482). Nature of the test: qHTS Assay for Antagonists of Acetylcholine Muscarinic M1 Receptor: Measurement of IP-One Response (AID 944; active = well fitted curve in the direction sought with a large enough effect; an effect the other way counts as inactive or inconclusive; note: nearly all actives have a fitted effect of over 75% in size). The essentials: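 M1-CHO (rat), 2000 cells/well, overnight recovery; cpd 10 min; carbachol EC80 (200 nM), 30 min, HEPES buffer + 50 mM LiCl pH 7.4; IP-One HTRF, Ex 337, Em 620/665 nm.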

Unmarked numbers belong to inactive results. Results filed as inconclusive are left out. Activity calls are given as the source filed them. Unless noted, calls come from the whole dose curve; as a rule, active = well fitted curve in either direction with a large enough effect (not every such curve was filed as active); inconclusive = small, poorly fitted or top-dose-only effect, or another doubt; inactive = flat fitted curve, though single readings scatter.

Sequence of Alpha-galactosidase A (Homo sapiens) (P06280 whole entry, looked up): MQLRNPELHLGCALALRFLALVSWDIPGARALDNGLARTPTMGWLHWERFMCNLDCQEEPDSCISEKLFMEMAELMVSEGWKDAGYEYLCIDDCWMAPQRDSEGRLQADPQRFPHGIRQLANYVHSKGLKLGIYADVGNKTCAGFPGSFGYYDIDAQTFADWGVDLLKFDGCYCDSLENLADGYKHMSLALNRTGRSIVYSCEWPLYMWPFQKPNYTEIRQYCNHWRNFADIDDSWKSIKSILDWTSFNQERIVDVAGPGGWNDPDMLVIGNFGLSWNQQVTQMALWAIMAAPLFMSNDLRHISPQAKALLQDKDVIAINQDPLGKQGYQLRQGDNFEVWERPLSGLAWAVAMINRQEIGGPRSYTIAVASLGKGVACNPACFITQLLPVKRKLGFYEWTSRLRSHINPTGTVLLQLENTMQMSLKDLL
Sequence of Cytochrome P450 1A2 (Homo sapiens) (P05177 whole entry, looked up): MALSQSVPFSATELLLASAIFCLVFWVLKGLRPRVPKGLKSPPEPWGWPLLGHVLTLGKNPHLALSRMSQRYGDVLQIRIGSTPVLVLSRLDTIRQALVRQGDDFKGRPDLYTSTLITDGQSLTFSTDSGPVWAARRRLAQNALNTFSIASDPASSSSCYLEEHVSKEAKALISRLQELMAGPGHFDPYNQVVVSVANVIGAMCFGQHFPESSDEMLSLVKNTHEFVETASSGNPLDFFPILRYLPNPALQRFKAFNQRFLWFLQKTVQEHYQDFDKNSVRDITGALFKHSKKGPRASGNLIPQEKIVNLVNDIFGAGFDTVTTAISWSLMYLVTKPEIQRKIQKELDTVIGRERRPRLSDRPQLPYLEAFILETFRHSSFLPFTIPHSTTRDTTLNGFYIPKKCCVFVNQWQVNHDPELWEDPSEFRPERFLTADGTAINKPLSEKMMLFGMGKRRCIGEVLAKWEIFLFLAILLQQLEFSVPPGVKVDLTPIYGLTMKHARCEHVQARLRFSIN
Sequence of Cytochrome P450 3A4 (Homo sapiens) (P08684 whole entry, looked up): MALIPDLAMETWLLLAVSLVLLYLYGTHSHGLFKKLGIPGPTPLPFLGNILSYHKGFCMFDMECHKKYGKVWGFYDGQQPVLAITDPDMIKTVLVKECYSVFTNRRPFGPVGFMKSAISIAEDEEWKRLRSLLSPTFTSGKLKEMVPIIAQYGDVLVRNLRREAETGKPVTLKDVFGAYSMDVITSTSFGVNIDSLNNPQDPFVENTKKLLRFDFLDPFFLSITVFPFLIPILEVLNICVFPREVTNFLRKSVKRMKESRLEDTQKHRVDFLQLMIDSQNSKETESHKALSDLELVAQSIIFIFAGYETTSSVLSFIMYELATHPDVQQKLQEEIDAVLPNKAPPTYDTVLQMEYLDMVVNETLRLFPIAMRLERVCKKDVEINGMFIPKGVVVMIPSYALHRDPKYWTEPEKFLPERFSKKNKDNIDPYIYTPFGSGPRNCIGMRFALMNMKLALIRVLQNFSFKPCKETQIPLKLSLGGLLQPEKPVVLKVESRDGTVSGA

On to `O=C(Nc1ccc2c(c1)Cc1ccccc1-2)[C@@H]1[C@H](C(=O)O)[C@]2(Cl)C(Cl)=C(Cl)[C@@]1(Cl)C2(Cl)Cl`, for which the activity change, negative = inhibition in [1] was 9.85%. Further, the activity, negative = inhibition in test [2] was 4.65%. In addition, the Potency in test [3] was greater than 46 µM; in test [4], greater than 9.22 µM. Also, the Potency result in test [5] and in [6] was “inactive” in each case.
As to `CC[C@@H](c1ccc2cc(O)ccc2c1)C(C)(C)C(=O)O`, the activity change, negative = inhibition was -1.38% in [1] and 8.96% in test [7]. For the same compound, in test [2], the activity, negative = inhibition is 6.79%. In addition, the Potency in [3] is greater than 46 µM; in test [4] it was greater than 9.22 µM. In addition, the Potency entry in [5] and in [6] was “inactive” in each case.
Take `CN[C@@H](CC(C)C)C(=O)N[C@@H]1C(=O)N[C@H](CC(N)=O)C(=O)N[C@H]2C(=O)N[C@H]3C(=O)N[C@H](C(=O)N[C@H](C(=O)O)c4cc(O)cc(O)c4-c4cc3ccc4O)[C@H](O)c3ccc(c(Cl)c3)Oc3cc2cc(c3O[C@@H]2O[C@@H](CO)[C@@H](O)[C@@H](O)[C@H]2O[C@H]2C[C@](C)(N)[C@H](O)[C@H](C)O2)Oc2ccc(cc2Cl)[C@@H]1O`: the activity change, negative = inhibition in test [1] was -0.977% [at 38 µM]; in test [7] it was 0.625% [at 38 µM]. Besides, the activity, negative = inhibition in [2] is 4.5% [at 38 µM]. For the same compound, the Potency in [3] and in test [4] was greater than 46 µM throughout. Also, the Potency result in test [5], in test [6] and in test [13] was “inactive” in each case. The compound was classed as inactive in test [8], in test [9], in [10], in test [11] and in test [12].
For the compound `CN(Cc1cccc2ccccc12)Cc1cccc2ccccc12`, the activity change, negative = inhibition in test [1] is 6.28%. Besides, the Potency is 3.16 µM (active) in test [14]; greater than 46 µM in [3]; greater than 9.22 µM in [4]; 0.398 µM (active) in test [15]; 1.58 µM (active) in test [16]. In [2], the activity, negative = inhibition is -2.17%. For the same compound, the Potency result in test [5] and in test [6] was “inactive” throughout.
With `O[C@H](CN1CCN(c2cccc(Cl)c2)CC1)C(c1ccccc1)c1ccccc1`, in test [1], the activity change, negative = inhibition is -10.5% [at 38 µM]. Moreover, the Potency was 12.6 µM (active) in test [14], greater than 46 µM in test [3], greater than 46 µM in test [4] and 7.94 µM (active) in test [18]. For the same compound, in [2], the activity, negative = inhibition is 24.9% [at 38 µM]. For the same compound, the Potency entry in test [5], in [6], in [17], in test [19] and in test [13] was “inactive” throughout. Further, the compound was classed as inactive in test [8], in test [9], in [10], in test [11] and in [12].
In the case of `Cc1nc2sc3c(c2c(=O)[nH]1)CCCC3`, the activity change, negative = inhibition in test [1] was 10.8%; in [7] it was -6.08%. Besides, the activity, negative = inhibition in test [2] was 6.96%. In test [4], the Potency is greater than 9.22 µM. In addition, the Potency result in test [5] and in [6] was “inactive” in each case.
Consider `O=C(O)[C@@H]1CCCN1Cc1cc2ccccc2c2ccccc12`, for which the activity change, negative = inhibition was 21.6% in test [1] and 17.3% in [7]. For the same compound, the activity, negative = inhibition in [2] was 2.3%. In test [3], the Potency is greater than 46 µM. Besides, the Potency entry in test [5] and in test [6] was “inactive” in each case.

The record behind these values is PubChem BioAssay (NCATS).
